Screening results from PubChem BioAssay.
PostGolgi ctrl: inhibits growth of the yeast control strain. efflux-deficient yeast background strain, growth absorbance A615, 16 h. inhibition, % at 10 µM. 5% of 98,000 active. AID 738
CYP2C9 inh: blocks human cytochrome P450 2C9 | P11712 | CYP2C9 Supersomes, luciferin-H conversion, luminescence | inhibition, % at 5 µM | 20% of 96,000 active;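 active = blocking of liver enzyme CYP2C9 beyond about 50% at 5 µM, limit read from the data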
PostGolgi yeast: growth inhibition of a yeast mutant, post-Golgi transport screen; 0.9% of 98,000 active; post-Golgi transport phenotypic cell assay; inhibition, % at 10 µM;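 also: yeast cells grown in 1536-well plates; yeast grown about 18 h at 30C before absorbance read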
CYP2C19 activ: increases human CYP2C19 enzyme activity; 96,000 tested, under 10 active; P33261; recombinant CYP2C19, luciferin-H EGE luminescence; active compounds read high; 0 = fully inhibited enzyme, 1 = untreated enzyme; activation factor at 5 µM;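 active = activation factor of at least 2 at 5 µM in the primary screen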
Target sequence (P33261 whole entry, looked up): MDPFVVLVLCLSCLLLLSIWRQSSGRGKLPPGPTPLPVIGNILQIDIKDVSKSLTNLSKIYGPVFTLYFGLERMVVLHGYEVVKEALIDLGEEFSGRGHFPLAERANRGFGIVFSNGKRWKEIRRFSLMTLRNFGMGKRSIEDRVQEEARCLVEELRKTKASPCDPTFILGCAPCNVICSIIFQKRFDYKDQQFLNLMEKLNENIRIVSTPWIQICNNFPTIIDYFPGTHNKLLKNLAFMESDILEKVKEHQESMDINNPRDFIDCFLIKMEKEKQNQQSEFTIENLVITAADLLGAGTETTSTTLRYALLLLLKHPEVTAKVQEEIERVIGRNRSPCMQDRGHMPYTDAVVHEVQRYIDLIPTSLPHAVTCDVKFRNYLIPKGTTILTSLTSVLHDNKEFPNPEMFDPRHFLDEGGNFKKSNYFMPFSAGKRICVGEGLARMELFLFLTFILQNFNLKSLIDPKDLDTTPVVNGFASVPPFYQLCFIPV
CYP2C19 inh: blocks human cytochrome P450 2C19; inhibition, % at 5 µM; CYP2C19 Supersomes, luciferin-H EGE luminescence, 30 min; 21% of 96,000 active;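 active = CYP2C19 inhibition above a set limit at 5 µM in the primary screen, cut at about 50% in these data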
CYP2C9 act: increases human cytochrome P450 2C9 activity | P11712 | recombinant CYP2C9, luciferin-H conversion, luminescence; active compounds read high; factor 1 = untreated enzyme, 0 = blocked | activation factor at 5 µM | 1.4% of 96,000 active | AID 1024;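 active = activation factor of 2 or more for CYP2C9 at a 5 µM dose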
Large screens that a line does not name were inactive. Sampled rows, rich in hits. Any-hit rate of the full collection: about 32%. Rule as the data show it, unless noted: active = inhibition above about 30%; inactive = the rest.

Nc1nc(-c2cccnc2)nc(N2CCCCC2)n1	none
CC(=O)c1c(C)[nH]c(C(=O)Nc2ccc(C)c(C)c2)c1C	CYP2C9 inh 64.7
c1ccc2c(Cn3ccnc3)c[nH]c2c1	CYP2C9 inh 84, CYP2C19 inh 86
O=S1(=O)CCC(N=Cc2cc(Br)ccc2O)C1 (configuration not stated)	none
CCOC(=O)c1cnc(SC)nc1N	none
CON(c1nc(N(C)C)nc(N(C)C)n1)S(=O)(=O)c1ccccc1Cl	none
Cc1ccc(NC2CC(=O)N(CCc3ccccc3)C2=O)cc1 (configuration not stated)	CYP2C19 inh 64
COc1cc(C(=O)N(Cc2ccccn2)CC2CCCO2)cc(OC)c1OC (configuration not stated)	none
COc1cccc(CNC(=O)c2ccc(S(=O)(=O)N3CCCC3)cc2)c1	CYP2C9 inh 86
CCn1c(C)c(C(C)=O)c(SC)nc1=S	none
O=C(CSCc1cccc(Cl)c1)N/N=C/c1ccc(OCC(=O)N2CCCCC2)cc1	PostGolgi ctrl 41.6, CYP2C9 inh 57.1, CYP2C19 inh 59.2
COC(=O)c1ccc(/C=N\NC(=O)c2ccc(C)cc2Cl)cc1	none
CCN1CCN(C(c2ccccc2OC)c2nnnn2C2CCCCC2)CC1 (configuration not stated)	none
Cc1cc(C(=O)NC2=NCCS2)cs1	none (no result: CYP2C9 inh, CYP2C19 activ, CYP2C19 inh, CYP2C9 act)
C=CCn1c(-c2ccoc2C)n[nH]c1=S	none
O=C(c1cccs1)N1CCC(c2nc3c(nnn3Cc3ccccc3)c(=O)[nH]2)CC1	CYP2C9 inh 59
O=C(Nc1ccccc1)N1CCN(c2ccccn2)CC1	none
COc1ccc(C(=O)Cn2nnc(-c3ccccc3NC(=O)C3CCCCC3)n2)cc1	CYP2C9 inh 85.4
COC(=O)c1cc(C(=O)OC)n(Cc2ccc(F)cc2)n1	CYP2C19 inh 74
CC(C)CN(Cc1c(O)ccc2c3c(c(=O)oc12)CCC3)CC(C)C	none
CCCCNC(=O)NS(=O)(=O)c1ccc(C(=O)OC)o1	none
CSc1nnc(-c2ccc(S(=O)(=O)N3CCCC3)cc2)n1C	none
CCOC(=O)c1ccc(NC(=O)COC)cc1	none
Cc1ccc2[nH]c(=O)c(C(c3nnnn3C3CCCC3)N(Cc3cccnc3)Cc3ccco3)cc2c1 (configuration not stated)	none
COc1cc2cc(CN(CCO)S(=O)(=O)c3ccccc3Cl)c(=O)[nH]c2cc1OC	CYP2C9 inh 55
CCOc1ccc(C2C(C(=O)OC)=C(C)N=C3SCCC(=O)N32)cc1OCC (configuration not stated)	none
Cc1ccc(-c2nc(SCC(=O)N(C)C3CCS(=O)(=O)C3)[nH]c2-c2ccc(C)cc2)cc1 (configuration not stated)	none
CC1CCN(C(=O)CSc2nc3c(cnn3-c3ccc(Cl)cc3)c(=O)[nH]2)CC1	CYP2C9 inh 55
CCCc1cc(NCCCCO)n2c(nc3ccccc32)c1C#N	PostGolgi yeast 34.9
Cc1ccc(NC(=O)c2cc([N+](=O)[O-])ccc2NCc2cccnc2)cc1Cl	PostGolgi ctrl 30.9, CYP2C9 inh 92.0, CYP2C19 inh 84.8
COCCN(CC(=O)Nc1ccccc1)S(=O)(=O)c1ccc(S(=O)(=O)N2CCCC2)cc1	CYP2C9 inh 73
CCOC(=O)c1c(C)[nH]c(C)c1C(=O)COC(=O)c1ccc(Cl)c(S(N)(=O)=O)c1	CYP2C19 inh 92
NC(=O)c1ccc(NC(=O)CCCN2C(=O)c3ccccc3C2=O)cc1	none
CC1(C)CC2CC(C)(CN2C(=O)CCCN2C(=O)c3ccccc3C2=O)C1 (configuration not stated)	CYP2C19 inh 86.4
COc1cccc(C2=NOC(C(=O)NCc3cccs3)C2)c1 (configuration not stated)	CYP2C9 inh 68, CYP2C19 inh 54
Cc1ccc(OCC(=O)N/N=C/c2ccco2)cc1	none
CC(=O)NCCSC(=O)c1ccc(F)cc1	none
CC(NC(=O)CCCN1C(=O)c2ccccc2C1=O)c1ccc2c(c1)CCCC2 (configuration not stated)	CYP2C9 inh 90, CYP2C19 inh 83
NS(=O)(=O)c1ccc(CCNC(=O)CCC2COc3ccccc3O2)cc1 (configuration not stated)	none (no result: CYP2C9 inh, CYP2C19 activ, CYP2C19 inh, CYP2C9 act)
Cn1c(NC(=O)c2cccc(Cn3cc(Cl)cn3)c2)nc2ccccc21	none
CC(C)C(=O)N(c1cc2sc(=O)oc2c2ccccc12)S(=O)(=O)c1cccs1	PostGolgi ctrl 67
O=C(CCC1COc2ccccc2O1)Nc1ccc(Cl)cn1 (configuration not stated)	CYP2C19 inh 75
O=C(COC(=O)COc1ccccc1)Nc1ccccc1OC(F)F	none
O=C(CN1c2cccc3cccc(c23)S1(=O)=O)NCc1ccc2c(c1)OCO2	CYP2C19 inh 81, CYP2C9 act 4.1
CCOC(=O)CSc1nnc(SCCN2C(=O)c3ccccc3C2=O)s1	CYP2C9 inh 83.2
Cc1cccc(NC(=O)CC2Nc3cccc4cccc(c34)NC2=O)c1 (configuration not stated)	none
CC(c1ccco1)N(C(=O)CSc1ccc(Br)cc1)c1ccccn1 (configuration not stated)	CYP2C9 inh 89.8, CYP2C19 inh 97.7
CC(=O)NCC(=O)OCC(=O)c1ccc(C)c(C)c1	none
CCc1ccc(N2CC(C(=O)Nc3ccc(C)c(S(=O)(=O)N4CCOCC4)c3)CC2=O)cc1 (configuration not stated)	CYP2C9 inh 100, CYP2C19 inh 90
Cn1c(CN2CCCCC2)nc2cc(NC(=O)c3cccs3)ccc21	CYP2C9 inh 87, CYP2C19 inh 99
O=C(O)C1CCC(=O)N(C2CCCCC2)C1c1ccccc1 (configuration not stated)	none (no result: CYP2C9 inh, CYP2C19 activ, CYP2C19 inh, CYP2C9 act)
Cc1nc(-c2cccc(S(=O)(=O)N3CCCC(C)C3)c2)cs1 (configuration not stated)	none
CCCN1c2cccc3cccc(c23)S1(=O)=O	CYP2C19 inh 90, CYP2C9 act 4.4
C=CCOC(=O)C1C(=O)CC(C)(O)C(C(=O)OCC=C)C1c1ccc(OCC)cc1 (configuration not stated)	none
O=C(O)CCn1cnc2ccccc2c1=O	none
CCc1cc2c(=O)n(-c3ccccc3)c(=S)[nH]c2s1	none
CCOC(=O)c1c(C)[nH]c2cc(Br)c(O)cc12	CYP2C9 inh 68, CYP2C19 inh 68 (no result: PostGolgi ctrl, PostGolgi yeast)
O=C(Nc1ccc(Cl)cc1)c1ccc2c(c1)OCO2	none
Cc1ccc(N(CC(=O)NCc2ccc3c(c2)OCO3)S(=O)(=O)c2c(C)noc2C)cc1	CYP2C9 inh 57, CYP2C19 inh 98
CC(C)c1ccccc1NC(=S)NN(Cc1ccccc1)c1ccccc1	CYP2C19 inh 62
O=C(CCCN1C(=O)CSc2ncccc21)N1CCN(Cc2ccccc2)CC1	none
CCCCC(=O)Nc1ccc(C(=O)OC2CCCCC2)cc1	CYP2C9 inh 91, CYP2C19 inh 74
CN(C)S(=O)(=O)N1CCC(C(=O)O)(c2ccccc2)CC1	none
CCOC(=O)N1CCC(N(C(=O)Nc2ccc(Cl)c(Cl)c2)C(C)CC)CC1 (configuration not stated)	PostGolgi ctrl 39.2, CYP2C9 inh 84.5, CYP2C19 inh 88.9
COc1ccc(-c2cc(C(=O)N(C)Cc3ccccc3)no2)cc1OC	CYP2C9 inh 50.3
O=C(c1cc2ccccc2o1)N1CCCCCC1	none (no result: CYP2C9 inh, CYP2C19 activ, CYP2C19 inh, CYP2C9 act)
COC(=O)C1=C(C)N(CC2CCCO2)C(=O)/C1=C\c1ccc(O)cc1 (configuration not stated)	CYP2C9 inh 63, CYP2C19 inh 50
